Test results taken from PubChem BioAssay.
Calls of active or inactive are those of the source.

Tests used:
[1] = binders of probe aFSTL3 on microarray, primary screen, stem cell growth factor project, biochemical, small-molecule microarray, fluorescence 635/667 (AID 1064); conditions: higher = more signal;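 note: measures binding of the biotinylated anti-FSTL3 antibody to printed compounds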
[2] = binders from COS7 lysate, DM2A8 probe, primary screen, torsin A project, cell lysate, small-molecule microarray, fluorescence 635/667 (AID 1065); conditions: higher = more signal, COS7 lysate expressing mutant human TOR1A
[3] = binders of probe aFGF2 on microarray, primary screen, stem cell growth factor project, biochemical, small-molecule microarray, fluorescence 635/667 (AID 1067); conditions: higher = more signal;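 note: measures binding of biotinylated aFGF2 protein to printed compounds on slides; z-score merges feature fluorescence and signal-to-noise across triplicate slides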
[4] = binders of probe aFGF10 on microarray, primary screen, stem cell growth factor project, biochemical, small-molecule microarray, fluorescence 635/667 (AID 1071); conditions: higher = more signal;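 note: score merges 667 nm spot intensity and signal to noise from triplicate slides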
[5] = target: Neurogenic locus notch homolog protein 2 (Homo sapiens) (UniProt Q04721); experiment: Notch2 binders on small-molecule microarrays, primary screen, biochemical, small-molecule microarray, 635 nm fluorescence, stem cell growth factors (AID 1073); conditions: Notch2 binding, higher = more signal
[6] = target: Pro-neuregulin-1, membrane-bound isoform (Homo sapiens) (UniProt Q02297); experiment: NRG1 binders on small-molecule microarrays, primary screen, psychiatric disease protein project, biochemical, small-molecule microarray, fluorescence 635/667 (AID 1075); conditions: NRG1 binding, 635 nm fluorescence, higher = more signal;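 note: score combines 667 nm spot fluorescence with signal to noise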
[7] = test system: Neuregulin-1 EGF-like domain; experiment: binders of neuregulin-1 EGF-like domain, primary screen, biochemical, small-molecule microarray, 635 nm fluorescence (AID 1081); conditions: small-molecule microarray binding, higher = more signal;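 note: binding of the protein to compounds printed on small-molecule microarray slides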
[8] = FRG1 promoter luciferase signal modulators, primary screen, FRG1 inhibition for FSHD, cell-based, C2C12 myotubes, firefly/Renilla luciferase, luminescence (AID 1084); conditions: higher = more signal, called active from +8 up or from −8 down
[9] = binders of probe aFST on microarray, primary screen, stem cell growth factor project, biochemical, small-molecule microarray, fluorescence 635/667 (AID 1086); conditions: higher = more signal;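 note: score merges 667 nm fluorescence with signal-to-noise of each printed compound spot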
[10] = binders of probe aHhip on microarray, primary screen, stem cell growth factor project, biochemical, small-molecule microarray, fluorescence 635/667 (AID 1087); conditions: higher = more signal;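 note: score merges spot fluorescence at 667nm with spot signal to noise ratio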
[11] = test system: PRMT1 (protein arginine N-methyltransferase 1); experiment: PRMT1 binders on small-molecule microarrays, primary screen, biochemical, small-molecule microarray, 635 nm fluorescence (AID 1088); conditions: small-molecule microarray binding, higher = more signal;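 note: binding of Prmt1 protein to compounds spotted on small-molecule microarray slides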
[12] = yeast growth modulation, basal conditions, primary screen, YJM789 clinical isolate, OD600, 24 h (AID 1089);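 note: growth of clinical yeast isolate S. cerevisiae YJM 789 seeded 1000 cells per well; test concentration not given here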; conditions: S. cerevisiae YJM789 growth, higher = more signal, called active from +8 up or from −8 down
[13] = fission yeast growth modulation, primary screen, strain 972, OD600, 24 h, no modulator (AID 1090);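 note: basal condition with compound alone and no growth modifier present; test concentration not given here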; conditions: S. pombe 972 growth, higher = more signal, called active from +8 up or from −8 down
[14] = S. cerevisiae growth modulation with rapamycin, primary screen, strain BY4716, OD600, 96 h (AID 1091); conditions: higher = more signal, called active from +8 up or from −8 down; note: test concentration not given here
[15] = target: Torsin-1A-interacting protein 2 (Homo sapiens) (UniProt Q8NFQ8); experiment: LULL1 binders on small-molecule microarray, primary screen, cell lysate, human LULL1 lysate, 635/667 nm fluorescence (AID 1092); conditions: hLULL1 lysate binding, 635 nm fluorescence, higher = more signal;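 note: probe is lysate of COS7 cells overexpressing human LULL1; score merges per-feature 667 nm fluorescence with signal-to-noise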
[16] = E. coli growth modulation, two-sided OD650, primary screen, E. coli filamentation project, strain DRC41, 24 h (AID 1093); conditions: OD650, 24 h, higher = more signal, called active from +8 up or from −8 down;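 note: MC1000 strain lacking acrAB efflux and sulA so SOS filamentation is blocked; test concentration not given here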
[17] = small-molecule microarray binders of probe aLefty2, primary screen, biochemical, biotinylated probe, 635/667 nm fluorescence (AID 1094); conditions: higher = more signal;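 note: score merges spot fluorescence near 667 nm with spot signal-to-noise ratio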
[18] = test system: Noggin (protein binding on small-molecule microarray); experiment: Noggin binders on small-molecule microarray, primary screen, biochemical, 635/667 nm fluorescence (AID 1095); conditions: 635 nm fluorescence, higher = more signal;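 note: score merges 667 nm feature fluorescence with signal to noise over triplicate slides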
[19] = target: Neurogenic locus notch homolog protein 3 (Homo sapiens) (UniProt Q9UM47); experiment: NOTCH3 binders on small-molecule microarray, primary screen, biochemical, 635/667 nm fluorescence (AID 1096); conditions: NOTCH3 binding, 635 nm fluorescence, higher = more signal
[20] = small-molecule microarray binders of probe aEGFR, primary screen, biochemical, biotinylated probe, 635/667 nm fluorescence (AID 1097); conditions: higher = more signal;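 note: probe is a biotinylated anti-EGFR antibody binding compounds printed on slides; score combines fluorescence near 667 nm and signal to noise of each spot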

Sequence of Pro-neuregulin-1, membrane-bound isoform (Homo sapiens) (Q02297 whole entry, looked up, the tested form may be a part, canonical isoform): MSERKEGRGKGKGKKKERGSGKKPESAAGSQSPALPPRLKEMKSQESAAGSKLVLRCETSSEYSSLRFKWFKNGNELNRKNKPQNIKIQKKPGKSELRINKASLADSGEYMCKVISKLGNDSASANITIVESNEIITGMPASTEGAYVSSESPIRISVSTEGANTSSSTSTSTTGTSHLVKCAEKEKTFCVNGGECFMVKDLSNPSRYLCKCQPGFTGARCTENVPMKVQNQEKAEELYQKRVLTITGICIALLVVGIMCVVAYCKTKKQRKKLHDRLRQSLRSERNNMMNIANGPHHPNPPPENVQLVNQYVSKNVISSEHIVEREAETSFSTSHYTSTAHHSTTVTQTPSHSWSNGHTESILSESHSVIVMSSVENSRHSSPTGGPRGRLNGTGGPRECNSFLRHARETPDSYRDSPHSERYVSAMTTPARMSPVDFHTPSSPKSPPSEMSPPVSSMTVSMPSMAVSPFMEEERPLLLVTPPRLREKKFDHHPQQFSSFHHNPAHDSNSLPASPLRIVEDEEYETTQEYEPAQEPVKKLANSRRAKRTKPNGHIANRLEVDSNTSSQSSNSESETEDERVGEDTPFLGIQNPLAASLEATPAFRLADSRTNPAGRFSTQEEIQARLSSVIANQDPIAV
Sequence of Neurogenic locus notch homolog protein 2 (Homo sapiens) (Q04721 whole entry, looked up, canonical isoform): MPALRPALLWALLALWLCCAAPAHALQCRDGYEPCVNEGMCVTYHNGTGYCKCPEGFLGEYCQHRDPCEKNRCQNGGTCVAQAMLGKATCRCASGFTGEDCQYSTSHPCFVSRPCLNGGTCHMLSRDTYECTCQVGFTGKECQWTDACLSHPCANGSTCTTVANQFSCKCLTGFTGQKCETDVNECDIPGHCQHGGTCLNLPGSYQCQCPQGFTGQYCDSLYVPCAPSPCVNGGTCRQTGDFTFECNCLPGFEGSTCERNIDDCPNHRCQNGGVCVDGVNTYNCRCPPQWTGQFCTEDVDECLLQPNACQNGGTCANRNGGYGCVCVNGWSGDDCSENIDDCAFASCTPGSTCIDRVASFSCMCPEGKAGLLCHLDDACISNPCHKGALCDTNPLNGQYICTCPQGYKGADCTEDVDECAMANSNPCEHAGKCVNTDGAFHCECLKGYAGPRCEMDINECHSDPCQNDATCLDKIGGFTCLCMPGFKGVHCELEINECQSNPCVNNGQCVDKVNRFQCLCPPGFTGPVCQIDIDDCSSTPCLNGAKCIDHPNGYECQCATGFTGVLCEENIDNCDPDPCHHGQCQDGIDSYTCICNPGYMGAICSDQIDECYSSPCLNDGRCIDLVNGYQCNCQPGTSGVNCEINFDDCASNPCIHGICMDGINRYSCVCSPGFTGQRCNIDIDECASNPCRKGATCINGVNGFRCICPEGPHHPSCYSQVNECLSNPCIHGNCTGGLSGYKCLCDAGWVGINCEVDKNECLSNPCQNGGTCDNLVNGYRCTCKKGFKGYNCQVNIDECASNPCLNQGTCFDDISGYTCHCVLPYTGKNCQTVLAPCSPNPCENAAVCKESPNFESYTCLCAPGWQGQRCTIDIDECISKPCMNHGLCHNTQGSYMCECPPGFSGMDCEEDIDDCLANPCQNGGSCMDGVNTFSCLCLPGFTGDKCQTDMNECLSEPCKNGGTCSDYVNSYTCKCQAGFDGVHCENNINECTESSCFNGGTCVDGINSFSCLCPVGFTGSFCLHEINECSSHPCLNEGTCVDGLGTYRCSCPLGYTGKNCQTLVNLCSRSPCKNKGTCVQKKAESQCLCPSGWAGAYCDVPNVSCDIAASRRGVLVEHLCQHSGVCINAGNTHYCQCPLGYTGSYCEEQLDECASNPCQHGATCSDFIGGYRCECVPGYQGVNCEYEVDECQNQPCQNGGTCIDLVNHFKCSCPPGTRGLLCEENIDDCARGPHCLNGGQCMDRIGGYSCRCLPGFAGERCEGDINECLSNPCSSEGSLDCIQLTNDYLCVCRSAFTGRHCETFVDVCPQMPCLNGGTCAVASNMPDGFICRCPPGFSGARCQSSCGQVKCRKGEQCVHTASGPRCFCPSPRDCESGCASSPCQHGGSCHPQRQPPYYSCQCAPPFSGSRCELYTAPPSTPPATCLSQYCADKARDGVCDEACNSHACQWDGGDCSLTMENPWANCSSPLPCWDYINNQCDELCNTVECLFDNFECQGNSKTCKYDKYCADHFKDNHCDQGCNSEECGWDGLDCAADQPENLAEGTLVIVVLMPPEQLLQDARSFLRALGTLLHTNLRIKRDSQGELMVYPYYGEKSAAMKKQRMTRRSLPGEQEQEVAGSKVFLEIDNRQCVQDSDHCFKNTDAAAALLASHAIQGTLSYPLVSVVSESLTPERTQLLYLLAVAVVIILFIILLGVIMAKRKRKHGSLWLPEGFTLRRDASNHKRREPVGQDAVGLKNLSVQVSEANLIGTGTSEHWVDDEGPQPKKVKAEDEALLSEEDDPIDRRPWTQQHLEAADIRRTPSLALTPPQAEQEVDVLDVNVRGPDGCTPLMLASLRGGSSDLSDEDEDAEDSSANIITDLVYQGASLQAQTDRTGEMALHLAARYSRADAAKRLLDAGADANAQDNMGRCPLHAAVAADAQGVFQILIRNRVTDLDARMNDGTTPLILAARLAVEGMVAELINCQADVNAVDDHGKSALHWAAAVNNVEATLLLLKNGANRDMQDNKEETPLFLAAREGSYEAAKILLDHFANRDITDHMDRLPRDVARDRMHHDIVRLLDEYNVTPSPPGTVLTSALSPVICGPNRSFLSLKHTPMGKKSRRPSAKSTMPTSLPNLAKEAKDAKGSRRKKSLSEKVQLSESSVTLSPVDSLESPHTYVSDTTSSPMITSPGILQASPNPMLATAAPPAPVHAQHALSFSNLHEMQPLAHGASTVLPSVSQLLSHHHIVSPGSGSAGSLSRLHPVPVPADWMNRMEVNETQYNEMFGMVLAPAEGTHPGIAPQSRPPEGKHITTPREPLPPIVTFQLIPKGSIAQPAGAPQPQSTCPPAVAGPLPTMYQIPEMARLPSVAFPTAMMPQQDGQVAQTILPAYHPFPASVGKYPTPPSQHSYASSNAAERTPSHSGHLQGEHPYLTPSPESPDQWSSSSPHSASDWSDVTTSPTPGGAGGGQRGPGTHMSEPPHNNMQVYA
Sequence of Torsin-1A-interacting protein 2 (Homo sapiens) (Q8NFQ8 whole entry, looked up): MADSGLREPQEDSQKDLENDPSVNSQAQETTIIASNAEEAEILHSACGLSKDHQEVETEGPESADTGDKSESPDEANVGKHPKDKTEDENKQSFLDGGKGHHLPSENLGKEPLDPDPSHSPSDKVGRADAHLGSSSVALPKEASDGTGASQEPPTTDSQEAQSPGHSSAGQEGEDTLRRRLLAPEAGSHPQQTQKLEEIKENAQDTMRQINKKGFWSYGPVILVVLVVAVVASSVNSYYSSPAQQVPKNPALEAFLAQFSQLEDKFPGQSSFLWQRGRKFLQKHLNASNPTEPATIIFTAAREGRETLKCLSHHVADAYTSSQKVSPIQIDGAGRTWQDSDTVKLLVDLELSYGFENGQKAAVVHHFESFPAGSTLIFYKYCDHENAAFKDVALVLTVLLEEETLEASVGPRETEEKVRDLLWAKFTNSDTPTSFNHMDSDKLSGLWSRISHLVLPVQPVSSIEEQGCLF

COCCOC(=O)N1C(=O)[C@@]2(c3cc(C#Cc4ccc(OC)cc4)ccc31)[C@H](c1ccc(O)cc1)N1[C@H](c3ccccc3)[C@H](c3ccccc3)OC(=O)[C@H]1[C@@H]2C(=O)N1CCN(c2ncccn2)CC1
composite z-score [1]: -0.867
composite z-score [2]: 0.47
composite z-score [3]: -0.0225
composite z-score [4]: 0.381
composite z-score [5]: 0.846
composite z-score [6]: 0.467
composite z-score [7]: 1.13
z-score [8]: -0.431 (inactive)
composite z-score [9]: 0.619
composite z-score [10]: -0.132
composite z-score [11]: 1.52
z-score [12]: 1.56 (inactive)
z-score [13]: 1.16 (inactive)
z-score [14]: 2.83 (inactive)
composite z-score [15]: 2.44
z-score [16]: 1.15 (inactive)
composite z-score [17]: 0.047
composite z-score [18]: 0.52
composite z-score [19]: 0.258
composite z-score [20]: 0.0746

C=CCC(OC(C)=O)[C@@H]1[C@@H](N(Cc2cc3ccccc3o2)C(=O)c2ccc(-c3ccccc3)cc2)c2cc(OCCCO)ccc2N1C(=O)Cc1ccc2ccccc2c1 (stereo not given in full)
composite z-score [1]: 0.179
composite z-score [2]: -0.499
composite z-score [3]: -0.0428
composite z-score [4]: 0.101
composite z-score [5]: -0.14
composite z-score [6]: -0.0892
composite z-score [7]: -0.5
z-score [8]: -1.28 (inactive)
composite z-score [9]: 0.261
composite z-score [10]: 0.17
composite z-score [11]: -0.598
z-score [12]: 1.06 (inactive)
z-score [13]: 0.263 (inactive)
z-score [14]: 1.49 (inactive)
composite z-score [15]: 0.898
z-score [16]: 0.0672 (inactive)
composite z-score [17]: -0.166
composite z-score [18]: -0.125
composite z-score [19]: -0.376
composite z-score [20]: -0.166

COC(=O)[C@@]1(Cc2ccccc2)[C@H]2c3cc(C(=O)N(C)C)n(Cc4ccccc4)c3C[C@H]2CN1C(=O)c1ccccc1
composite z-score [1]: 0.0252
composite z-score [2]: -0.705
composite z-score [3]: 0.274
composite z-score [4]: 0.747
composite z-score [5]: 1.67
composite z-score [6]: 0.614
composite z-score [7]: 1.26
z-score [8]: 0.273 (inactive)
composite z-score [9]: 0.856
composite z-score [10]: 0.896
composite z-score [11]: -0.361
z-score [12]: 0.84 (inactive)
z-score [13]: 1.74 (inactive)
z-score [14]: 1.51 (inactive)
composite z-score [15]: 2.59
z-score [16]: -0.813 (inactive)
composite z-score [17]: 0.434
composite z-score [18]: 0.018
composite z-score [19]: 0.85
composite z-score [20]: 0.291

COCCOC(=O)N1C(=O)[C@@]2(c3cc(C#CC4(O)CCCCCC4)ccc31)[C@H](c1ccc(O)cc1)N1[C@H](c3ccccc3)[C@H](c3ccccc3)OC(=O)[C@H]1[C@@H]2C(=O)N1CCc2cc(OC)c(OC)cc2C1
composite z-score [1]: 0.244
composite z-score [2]: -0.287
composite z-score [3]: -0.116
composite z-score [4]: -0.432
composite z-score [5]: -1.54
composite z-score [6]: 0.449
composite z-score [7]: 0.0919
z-score [8]: 0.0543 (inactive)
composite z-score [9]: -0.538
composite z-score [10]: -0.268
composite z-score [11]: 1.56
z-score [12]: -0.749 (inactive)
z-score [13]: -0.395 (inactive)
z-score [14]: -0.494 (inactive)
composite z-score [15]: 2.41
z-score [16]: 1.45 (inactive)
composite z-score [17]: -0.0719
composite z-score [18]: -0.435
composite z-score [19]: -0.551
composite z-score [20]: -0.226

COc1ccc(C#Cc2ccc3c(c2)[C@]2(C(=O)N3)[C@H](C(=O)N3CCc4cc(OC)c(OC)cc4C3)[C@H]3C(=O)O[C@H](c4ccccc4)[C@H](c4ccccc4)N3[C@@H]2c2ccc(OCCO)cc2)cc1
composite z-score [1]: -0.304
composite z-score [2]: 0.487
composite z-score [3]: 0.0019
composite z-score [4]: 0.817
composite z-score [5]: 1.32
composite z-score [6]: 0.213
composite z-score [7]: 1.2
z-score [8]: 0.239 (inactive)
composite z-score [9]: 0.35
composite z-score [10]: 0.314
composite z-score [11]: 1.55
z-score [12]: 3.09 (inactive)
z-score [13]: 2.07 (inactive)
z-score [14]: 6.17 (inactive)
composite z-score [15]: 2.51
z-score [16]: 1.9 (inactive)
composite z-score [17]: -0.0728
composite z-score [18]: 1.48
composite z-score [19]: 1.17
composite z-score [20]: 0.102

COC(=O)c1c(CC[C@@H](CO)NC(=O)Nc2ncn[nH]2)oc(C(=O)Cc2ccccc2)c1C(=O)OC
composite z-score [1]: -0.468
composite z-score [2]: -0.0764
composite z-score [3]: -0.214
composite z-score [4]: 0.511
composite z-score [5]: 1.21
composite z-score [6]: 0.163
composite z-score [7]: 0.778
z-score [8]: 0.004 (inactive)
composite z-score [9]: 0.524
composite z-score [10]: 0.0722
composite z-score [11]: 1.08
z-score [12]: -0.342 (inactive)
z-score [13]: 0.387 (inactive)
z-score [14]: 0.285 (inactive)
composite z-score [15]: 2.99
z-score [16]: -0.871 (inactive)
composite z-score [17]: -0.016
composite z-score [18]: 0.565
composite z-score [19]: 1.17
composite z-score [20]: -0.0697

C=CCN1C(=O)[C@]2(COC(c3ccc(OCCCO)cc3)=N2)Cc2ccccc21
composite z-score [1]: 0.842
composite z-score [2]: 0.33
composite z-score [3]: 0.136
composite z-score [4]: 0.115
composite z-score [5]: 0.595
composite z-score [6]: 0.977
composite z-score [7]: 1.08
z-score [8]: -0.664 (inactive)
composite z-score [9]: 0.258
composite z-score [10]: -0.3
composite z-score [11]: 1.36
z-score [12]: -2.32 (inactive)
z-score [13]: -5.3 (inactive)
z-score [14]: -1.78 (inactive)
composite z-score [15]: 3.21
z-score [16]: 1.09 (inactive)
composite z-score [17]: 0.0914
composite z-score [18]: 0.044
composite z-score [19]: 0.801
composite z-score [20]: -0.163

O=C1OCC=C[C@H]2OC34C=CCN(c5ccc6ccccc6c5)C(=O)[C@H]3N(CCO)C(=O)[C@@H]4[C@@H]12 (stereo not given in full)
composite z-score [1]: 0.982
composite z-score [2]: -2.22
composite z-score [3]: -0.166
composite z-score [4]: -0.361
composite z-score [5]: -1.4
composite z-score [6]: 1.7
composite z-score [7]: 1.39
z-score [8]: 1.18 (inactive)
composite z-score [9]: -0.127
composite z-score [10]: -0.27
composite z-score [11]: 0.491
z-score [12]: 0.689 (inactive)
z-score [13]: 0.0739 (inactive)
z-score [14]: -0.409 (inactive)
composite z-score [15]: 0.951
z-score [16]: -0.746 (inactive)
composite z-score [17]: -0.0841
composite z-score [18]: -1.58
composite z-score [19]: -0.127
composite z-score [20]: -0.281

COC(=O)[C@@]1(Cc2ccc(OC)cc2)[C@H]2c3cc(C(=O)N4CCCC4)n(C[C@H](O)CO)c3C[C@H]2CN1C(=O)c1ccccc1
composite z-score [1]: 0.288
composite z-score [2]: -0.0909
composite z-score [3]: 0.198
composite z-score [4]: 0.673
composite z-score [5]: 1.13
composite z-score [6]: 1.17
composite z-score [7]: 0.531
z-score [8]: 1.13 (inactive)
composite z-score [9]: 0.488
composite z-score [10]: 0.0749
composite z-score [11]: -0.448
z-score [12]: 0.659 (inactive)
z-score [13]: 1.13 (inactive)
z-score [14]: 0.454 (inactive)
composite z-score [15]: 2.4
z-score [16]: -0.0765 (inactive)
composite z-score [17]: 0.0069
composite z-score [18]: -0.533
composite z-score [19]: 0.355
composite z-score [20]: -0.175
